Results taken from PubChem BioAssay AID1490 (National Center for Advancing Translational Sciences (NCATS), 2009).
The campaign covered roughly 310,000 compounds. About 11,000 (3.5%) were called active. About 4% were inconclusive and are not listed. The sample holds actives, similar compounds and a random draw of the others, so the mix is not that of the screen. Calls follow the shape of the dose curve; as a rule, active = well fitted inhibition curve with a large enough effect; inconclusive = small, poorly fitted or top-dose-only effect, or another doubt; inactive = no such curve, though single readings can be large or run the other way. Non-standard residues stand in square brackets, D forms with d. Residues, ends and D or L forms follow the SMILES beside them. *: point of attachment. PhAc = O=C(Cc1ccccc1)*

Target: 4'-phosphopantetheinyl transferase ffp (Bacillus subtilis) (UniProt Q9F4F7)
Experiment: qHTS Assay for Inhibitors of Bacillus subtilis Sfp phosphopantetheinyl transferase (PPTase);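 also: the enzyme is Sfp with the accession as filed and its product quenches rhodamine fluorescence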;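 as to Largest response in the series, negative = inhibition: 0% = enzyme reaction without inhibitor and -100% = no enzyme wells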
Settings: Biochemical Sfp PPTase activity
Procedure, shortened: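 Compounds were incubated with enzyme (final 15 nM) for 15 min at room temperature before substrate addition started the reaction. Fluorescence at 525 nm excitation, 598 nm emission was recorded immediately and after 30 minutes.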
Potency is read from the fitted curve at half-maximal effect.

Largest response in the series, negative = inhibition, inactive:
COc1ccc2c(C)cc3nnnn3c2c1 7.5%
COc1ccc(CNC(=O)c2nnn(CC(=O)Nc3cc(C)cc(C)c3)c2N)cc1 -8.71%
CN1CCN(C(=O)c2ccccc2NC(=O)COc2ccccc2Cl)CC1 18.2%
CC(=O)OCC1OC(C#CCCCc2ccccc2)C=CC1OC(C)=O (configuration not stated) 17.9%
COc1cc(/C=C2/C(=O)ON=C2C)ccc1OCc1cccc(F)c1 -29.4%
Cc1ccc2occ(/C=N/NC(=O)c3ccccc3C)c(=O)c2c1 18.5%
O=C(c1cn(-c2ccccc2)nc1-c1cc2ccccc2oc1=O)N1CCOCC1 -5.03%
CCN(CC(=O)NC(=O)NCc1ccccc1)Cc1nc2ccccc2c(=O)[nH]1 -53%
C[C@]12CC[C@@H]3c4ccc(O)cc4C[C@@H](CCCCCCCCCS(=O)CCCC(F)(F)C(F)(F)F)C3[C@@H]1CC[C@@H]2O (some centres not stated) -0.311%
C[C@]12CC[C@@H]3C(=CCc4cc(O)ccc43)[C@@H]1CCC2=O -11.9%
COc1cccc(NC(=S)NCc2ccco2)c1 16.1%
COc1cc(-c2nn3c(-c4cccc(C)c4)nnc3s2)cc(OC)c1OC 10.2%
COc1cc(CNCc2ccc(OC)c3ccccc23)cc(OC)c1OC -22.2%
COc1ccc(/C=C(\C#N)c2c[nH]c3ccccc23)cc1 10.3%
COc1cccc(C(=O)NC(=O)Nc2nc(C)cc(C(F)(F)F)n2)c1 14.9%
CSc1cccc(NC(=O)CN2C(=O)COc3ccc(S(=O)(=O)N4CCOCC4)cc32)c1 10.2%
COc1ccc(/C=C/c2c(-c3cccc(C)c3)oc3ccc(-c4ccc5c(c4)OCO5)cc23)cc1 1.24%
CC(C)C[C@@H](NC(=O)[C@H]1CCCN1C(=O)Cc1ccccc1)C(N)=O (PhAc-[dP]-[dL]-NH2) 21.3%
CC(=O)c1cccc(OCc2cc(C(=O)NC(C)Cc3cccnc3)no2)c1 (configuration not stated) 16.6%
O=[N+]([O-])c1ccccc1NCc1ccc(Cl)cc1 -18.2%
OCCN1CCN(c2nnc(-c3ccccc3)c3ccccc23)CC1 21.7%
COc1cccc(N(CC(=O)NC2CCCC2)C(=O)CCCC(=O)Nc2ccccn2)c1 7.32%
Cc1ccc(CS(=O)(=O)c2ncc(Cl)c(C(=O)Nc3nnc(C)s3)n2)cc1 -13.2%
Cc1cc(C)c2c(-c3ccc(F)cc3)c(C#N)c(=O)n(C)c2n1 10.3%
Cc1c(NC(=O)c2cc(-c3ccc(Br)cc3)on2)c(=O)n(-c2ccccc2)n1C 2.71%
CC(=O)Nc1c2c(nn1-c1cccc(C)c1)CSC2 15.2%
COc1ccc(NC(=O)C2CCC(CNC(=O)[C@@H]3Cc4ccccc4CN3)CC2)cc1 (some centres not stated) 7.97%
O=C(Nc1ccc(O)cc1)c1ccccc1O -1.36%
O=C(Nc1sc2c(c1-c1nc3ccccc3[nH]1)CCCC2)C1CC1 11.4%
O=C1c2cccc3cc(Br)cc(c23)C(=O)N1Nc1ccccc1 9.09%
COC(=O)C(C)Oc1ccc2c(c1)O/C(=C\c1cccc(Br)c1)C2=O (configuration not stated) -9.46%
CCOc1ccc(-n2c(SCC(=O)Nc3ccc(OC)cc3)nc3sc4c(c3c2=O)CCN(C)C4)cc1 -4.55%
Brc1ccc(-c2nn[nH]n2)cc1 19%
COc1ccccc1NC(=O)CSc1nc2sc3c(c2c(=O)n1-c1ccccc1)CCN(C)C3 -13.2%
CCOC(=O)C1(Cc2ccccc2C)CCCN(C(=O)c2ccc(COC)o2)C1 (configuration not stated) -22.7%
O=C(Nc1cc(C(F)(F)F)ccc1Cl)c1cc(C2CC2)on1 15.4%
CC(C)(C)c1ccc(NC(=O)NCc2ccco2)cc1 8.16%
CN1CCN(S(=O)(=O)c2ccc(NC(=S)NC(=O)C3CC3)cc2)CC1 22.5%
O=C(O)C1CCCN1C1=NS(=O)(=O)c2ccccc21 (configuration not stated) 13.1%
CC(=N\NC(=O)c1cc(Br)ccc1O)/C(=N/O)C(=O)Nc1ccccc1 16.6%
CCc1cccc(C)c1N1C(=O)CN(Cc2ccccc2)C1=S 13.8%
COc1ccc(C2c3[nH]c4ccccc4c3C[C@H]3C(=O)N(CC(C)C)CC(=O)N23)c(OC)c1 (some centres not stated) -0.0198%
O=S(=O)(c1cc(Cl)ccc1Cl)N1CCN(Cc2ccco2)CC1 22.5%
Cc1ccc(/C=C2\SC(=S)N(CCC(=O)Nc3ccc(O)cc3)C2=O)cc1 15.8%

Potency, active:
O=C(Nc1ccccc1)/C(=C\c1ccco1)NC(=O)c1ccco1 44.7 µM
OCCNc1nc(Nc2ccc(Cl)c(Cl)c2)nc2ccccc12 79.4 µM
CCc1ccccc1N(CC(=O)NCCSCc1ccco1)S(C)(=O)=O 17.8 µM
O=C1CCC(=O)N(O)CCCCCNC(=O)CCC(=O)N(O)CCCCCNC(=O)CCC(=O)N(O)CCCCCN1 89.1 µM
Cc1ccc(OCC(=O)Nc2nnc(-c3ccco3)s2)cc1 79.4 µM
COc1ccccc1-n1c(-c2cc(-c3ccco3)[nH]n2)n[nH]c1=S 50.1 µM
C=CCSC1=C(C#N)C(c2cc(Br)c(O)c(OC)c2)CC(=O)N1 (configuration not stated) 25.1 µM
COc1cc(OC)c(C(=S)N2CCCC2)cc1OC 20 µM
Brc1ccc(-c2csc(N/N=C/c3ccc4c(c3)OCO4)n2)cc1 2.82 µM
O=C(NN1C(=O)C2C3C=CC(O3)C2C1=O)c1ccccc1 (configuration not stated) 44.7 µM
Cc1cc(=O)[nH]c(=S)[nH]1 31.6 µM
O=c1nc(N/N=C/c2ccco2)cn[nH]1 31.6 µM
COc1cccc(/C(C)=N/Nc2ncc(Cl)cc2Cl)c1 56.2 µM
